Whole data set: some 16,000 sequences, median “rpm ratio (pull-down/input)” near 0.94, cut for the highest 2% near 1.7. The sample holds the highest values, similar sequences and a random draw of the others, so the mix is not that of the screen.

The values that follow come from article PMC12820563, “FoxP3 forms a head-to-head dimer in vivo and stabilizes its multimerization on adjacent microsatellites”.

The target in the test is T1, MBP-FoxP1dN (Mus musculus, UniProt P58462 326-579).
T1 sequence: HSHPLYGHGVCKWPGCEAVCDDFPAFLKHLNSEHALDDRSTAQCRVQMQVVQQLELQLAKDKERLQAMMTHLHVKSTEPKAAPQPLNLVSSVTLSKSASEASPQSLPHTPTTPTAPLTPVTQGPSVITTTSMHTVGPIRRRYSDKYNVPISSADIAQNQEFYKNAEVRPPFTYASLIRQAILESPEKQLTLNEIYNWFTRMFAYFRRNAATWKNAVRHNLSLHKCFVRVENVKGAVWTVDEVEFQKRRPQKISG
Nature of the test: PD-seq (MBP pull-down with sequencing); 20 mM Tris-HCl pH 7.5, 100 mM NaCl, 1.5 mM MgCl2, 0.4 uM protein, 0.1 uM dsDNA library, 30 min, room temperature, amylose pull-down; high values mean tight binding. Conditions: protein: recombinant; tags: His6-MBP; chain copies: 2; dsDNA, one strand shown. The procedure, abridged:
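Binding is reads-per-million enrichment of pull-down over input, with replicates pooled. It comes from 30 min room-temperature incubation in Tris pH 7.5 buffer with NaCl and MgCl2 of 0.4 µM His6-MBP-tagged, N-terminally truncated mouse FoxP3 or FoxP1 fragment from E. coli with 0.1 µM Klenow-filled degenerate double-stranded DNA library, followed by amylose resin capture, three washes and Illumina sequencing of the released DNA.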
Take “GATGATTGTTCTCCCAGCTGATGAATTGCCTAAGTCGAGTAAACAAATTTTCCTAATCTTTCTGTTCAAGCGCCATCTAC”: the binding signal was 0.889 RPM ratio (pull-down/input).

For “GATGATTGTTCTCCCAGCTGATGAATTATTGATGTCGAGTAAACAAATTTTCCTAATCTTTCTGTTCAAGCGCCATCTAC”, the binding signal is 1.85 RPM ratio (pull-down/input).

For the sequence “GATGATTGTTCTCCCAGCTGATGAATTGGAAGCGTCGAGTAAACAAATTTTCCTAATCTTTCTGTTCAAGCGCCATCTAC”, the binding signal was 0.893 RPM ratio (pull-down/input).

Turning to “GATGATTGTTCTCCCAGCTGATGAATTCGGACTATCGAGTAAACAAATTTTCCTAATCTTTCTGTTCAAGCGCCATCTAC”, the binding signal was 0.87 RPM ratio (pull-down/input).

With “GATGATTGTTCTCCCAGCTGATGAATTATCTTGGTCGAGTAAACAAATTTTCCTAATCTTTCTGTTCAAGCGCCATCTAC”, the binding signal is 0.937 RPM ratio (pull-down/input).

Consider “GATGATTGTTCTCCCAGCTGATGAATTTTGTGTGTCGAGTAAACAAATTTTCCTAATCTTTCTGTTCAAGCGCCATCTAC”, for which the binding signal is 1.48 RPM ratio (pull-down/input).

As to “GATGATTGTTCTCCCAGCTGATGAATTTCCTGCGTCGAGTAAACAAATTTTCCTAATCTTTCTGTTCAAGCGCCATCTAC”, the binding signal is 0.938 RPM ratio (pull-down/input).

On to “GATGATTGTTCTCCCAGCTGATGAATTGATTGTGTCGAGTAAACAAATTTTCCTAATCTTTCTGTTCAAGCGCCATCTAC”, for which the binding signal was 1.35 RPM ratio (pull-down/input).

In the case of “GATGATTGTTCTCCCAGCTGATGAATTTGTTTTATCGAGTAAACAAATTTTCCTAATCTTTCTGTTCAAGCGCCATCTAC”, the binding signal is 1.78 RPM ratio (pull-down/input).

Take “GATGATTGTTCTCCCAGCTGATGAATTGTACTCATCGAGTAAACAAATTTTCCTAATCTTTCTGTTCAAGCGCCATCTAC”: the binding signal was 1.04 RPM ratio (pull-down/input).

For “GATGATTGTTCTCCCAGCTGATGAATTTATTATTTCGAGTAAACAAATTTTCCTAATCTTTCTGTTCAAGCGCCATCTAC”, the binding signal is 1.6 RPM ratio (pull-down/input).

“GATGATTGTTCTCCCAGCTGATGAATTATAATTCTCGAGTAAACAAATTTTCCTAATCTTTCTGTTCAAGCGCCATCTAC”: the binding signal is 0.978 RPM ratio (pull-down/input).

For the sequence “GATGATTGTTCTCCCAGCTGATGAATTGTGTGTATCGAGTAAACAAATTTTCCTAATCTTTCTGTTCAAGCGCCATCTAC”, the binding signal is 1.92 RPM ratio (pull-down/input).

Turning to “GATGATTGTTCTCCCAGCTGATGAATTGTTCGAGTCGAGTAAACAAATTTTCCTAATCTTTCTGTTCAAGCGCCATCTAC”, the binding signal was 1.05 RPM ratio (pull-down/input).

Take “GATGATTGTTCTCCCAGCTGATGAATTGATCTTATCGAGTAAACAAATTTTCCTAATCTTTCTGTTCAAGCGCCATCTAC”: the binding signal is 1.08 RPM ratio (pull-down/input).

As to “GATGATTGTTCTCCCAGCTGATGAATTGACTTCTTCGAGTAAACAAATTTTCCTAATCTTTCTGTTCAAGCGCCATCTAC”, the binding signal is 0.996 RPM ratio (pull-down/input).

Take “GATGATTGTTCTCCCAGCTGATGAATTGATCTATTCGAGTAAACAAATTTTCCTAATCTTTCTGTTCAAGCGCCATCTAC”: the binding signal was 1.15 RPM ratio (pull-down/input).

As for “GATGATTGTTCTCCCAGCTGATGAATTTACCTACTCGAGTAAACAAATTTTCCTAATCTTTCTGTTCAAGCGCCATCTAC”, the binding signal is 1.24 RPM ratio (pull-down/input).

As to “GATGATTGTTCTCCCAGCTGATGAATTTTGAGAATCGAGTAAACAAATTTTCCTAATCTTTCTGTTCAAGCGCCATCTAC”, the binding signal was 0.914 RPM ratio (pull-down/input).

For “GATGATTGTTCTCCCAGCTGATGAATTTCTAATCTCGAGTAAACAAATTTTCCTAATCTTTCTGTTCAAGCGCCATCTAC”, the binding signal is 0.82 RPM ratio (pull-down/input).

Regarding “GATGATTGTTCTCCCAGCTGATGAATTGGCGATTTCGAGTAAACAAATTTTCCTAATCTTTCTGTTCAAGCGCCATCTAC”, the binding signal was 0.865 RPM ratio (pull-down/input).

Turning to “GATGATTGTTCTCCCAGCTGATGAATTACTCGTCTCGAGTAAACAAATTTTCCTAATCTTTCTGTTCAAGCGCCATCTAC”, the binding signal was 0.904 RPM ratio (pull-down/input).

For the sequence “GATGATTGTTCTCCCAGCTGATGAATTATCTTTATCGAGTAAACAAATTTTCCTAATCTTTCTGTTCAAGCGCCATCTAC”, the binding signal is 1.09 RPM ratio (pull-down/input).

Regarding “GATGATTGTTCTCCCAGCTGATGAATTGTTTTGTTCGAGTAAACAAATTTTCCTAATCTTTCTGTTCAAGCGCCATCTAC”, the binding signal was 1.97 RPM ratio (pull-down/input).

On to “GATGATTGTTCTCCCAGCTGATGAATTCAACATTTCGAGTAAACAAATTTTCCTAATCTTTCTGTTCAAGCGCCATCTAC”, for which the binding signal is 0.941 RPM ratio (pull-down/input).

Regarding “GATGATTGTTCTCCCAGCTGATGAATTACACAGATCGAGTAAACAAATTTTCCTAATCTTTCTGTTCAAGCGCCATCTAC”, the binding signal was 1.18 RPM ratio (pull-down/input).

As to “GATGATTGTTCTCCCAGCTGATGAATTTGTTATCTCGAGTAAACAAATTTTCCTAATCTTTCTGTTCAAGCGCCATCTAC”, the binding signal is 1.76 RPM ratio (pull-down/input).

With “GATGATTGTTCTCCCAGCTGATGAATTTTACTGGTCGAGTAAACAAATTTTCCTAATCTTTCTGTTCAAGCGCCATCTAC”, the binding signal was 0.796 RPM ratio (pull-down/input).

As to “GATGATTGTTCTCCCAGCTGATGAATTCCTAATCTCGAGTAAACAAATTTTCCTAATCTTTCTGTTCAAGCGCCATCTAC”, the binding signal is 0.834 RPM ratio (pull-down/input).

For “GATGATTGTTCTCCCAGCTGATGAATTCAGGCGGTCGAGTAAACAAATTTTCCTAATCTTTCTGTTCAAGCGCCATCTAC”, the binding signal is 0.783 RPM ratio (pull-down/input).

For the sequence “GATGATTGTTCTCCCAGCTGATGAATTATTGCAATCGAGTAAACAAATTTTCCTAATCTTTCTGTTCAAGCGCCATCTAC”, the binding signal is 1.49 RPM ratio (pull-down/input).

Turning to “GATGATTGTTCTCCCAGCTGATGAATTGTTTGTATCGAGTAAACAAATTTTCCTAATCTTTCTGTTCAAGCGCCATCTAC”, the binding signal is 2.64 RPM ratio (pull-down/input).

For “GATGATTGTTCTCCCAGCTGATGAATTTATGATTTCGAGTAAACAAATTTTCCTAATCTTTCTGTTCAAGCGCCATCTAC”, the binding signal is 1.37 RPM ratio (pull-down/input).

Take “GATGATTGTTCTCCCAGCTGATGAATTGTTTCTCTCGAGTAAACAAATTTTCCTAATCTTTCTGTTCAAGCGCCATCTAC”: the binding signal is 1.33 RPM ratio (pull-down/input).

Consider “GATGATTGTTCTCCCAGCTGATGAATTCTTTGCATCGAGTAAACAAATTTTCCTAATCTTTCTGTTCAAGCGCCATCTAC”, for which the binding signal was 1.26 RPM ratio (pull-down/input).
